Reference: publication PMC5540273 (PLoS ONE, 2017)
Read-outs that look alike come from different tables or passages of the source.

Tests used:
Conditions in all cases: n = 1
CDK4 = tested on: CDK4
CDK5 = tested on: CDK5
CDK7 = tested on: CDK7
CDK8 = tested on: CDK8
CDK9 = tested on: CDK9
CDKL1 = tested on: CDKL1
CDKL2 = tested on: CDKL2
CDKL3 = tested on: CDKL3
CDKL5 = tested on: CDKL5
CHEK1 = tested on: CHEK1
[1] = concentration: 1 μM, replicates: in singlicate
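Further: KINOMEscan kinase panel screen.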

SMILES	%Inh (CDK4; [1])	%Inh (CDK5; [1])	%Inh (CDK7; [1])	%Inh (CDK8; [1])	%Inh (CDK9; [1])	%Inh (CDKL1; [1])	%Inh (CDKL2; [1])	%Inh (CDKL3; [1])	%Inh (CDKL5; [1])	%Inh (CHEK1; [1])	%Inh (CDK4; 1 µM)	%Inh (CDK5; 1 µM)	%Inh (CDK7; 1 µM)	%Inh (CDK8; 1 µM)	%Inh (CDK9; 1 µM)	%Inh (CDKL1; 1 µM)	%Inh (CDKL2; 1 µM)	%Inh (CDKL3; 1 µM)	%Inh (CDKL5; 1 µM)	%Inh (CHEK1; 1 µM)
O=C(Nc1ccccc1)Nc1cccc(Oc2ccc3nccn3n2)c1	0%	0%	0%	76%	0%	12%	4%	0%	2%	0%	–	–	–	–	–	–	–	–	–	–
Cc1csc(-c2nc(Nc3ccncc3)c3ccccc3n2)n1 [GW869640]	20%	13%	31%	0%	9%	6%	1%	19%	19%	7%	–	–	–	–	–	–	–	–	–	–
Cc1ccc(NC(=O)Nc2cccc(C(F)(F)F)c2)cc1 [GSK955403]	–	–	–	–	–	–	–	–	–	–	0%	0%	12%	0%	0%	14%	0%	4%	0%	5%
Cc1ccc(-c2cc(-c3c[nH]nc3-c3ccccn3)ccn2)cc1 [GW684088]	43%	0%	9%	52%	5%	0%	28%	0%	0%	12%	–	–	–	–	–	–	–	–	–	–
O=C1NC(=O)C(N2CCc3ccccc32)=C1c1ccccc1Cl [SB-373598]	27%	0%	29%	25%	8%	18%	23%	4%	0%	2%	–	–	–	–	–	–	–	–	–	–
Cc1ccccc1-n1cnc2c(N)ncnc21 [SKF-97510]	0%	0%	0%	0%	0%	14%	0%	39%	0%	5%	–	–	–	–	–	–	–	–	–	–
Cc1ccc(NC(=O)Nc2cc(C(C)(C)C)nn2-c2ccccc2)cc1 [GSK1014915]	0%	8%	0%	58%	14%	15%	13%	0%	14%	24%	–	–	–	–	–	–	–	–	–	–
CC1=C(C(=O)Nc2cc3cn[nH]c3cc2F)C(c2ccc(C(F)(F)F)cc2)CC(=O)N1 (stereo not drawn) [GSK429286]	11%	0%	0%	18%	0%	0%	4%	0%	10%	7%	–	–	–	–	–	–	–	–	–	–
O=C(Nc1n[nH]c2nc(-c3nccs3)c(Br)cc12)C1CCCC1 [SB-742609]	81%	0%	73%	0%	100%	0%	88%	0%	0%	0%	–	–	–	–	–	–	–	–	–	–
Cl.NC(=O)c1cccc(Nc2nccc(Nc3ccc(Oc4cccc(Cl)c4)c(Cl)c3)n2)c1 [GW659008]	48%	0%	0%	28%	0%	9%	23%	0%	0%	0%	–	–	–	–	–	–	–	–	–	–
Cc1cccc(-c2nc(C)cc(Nc3ccncc3)n2)n1 [GSK257997]	28%	0%	0%	0%	95.9%	3%	0%	0%	6%	0%	–	–	–	–	–	–	–	–	–	–
Cn1ccc2ncnc(Oc3ccc(Nc4nc5ccccc5[nH]4)cc3)c21	0%	0%	0%	6%	0%	18%	0%	11%	0%	0%	–	–	–	–	–	–	–	–	–	–
Cc1c(O)cccc1Nc1ccnc2ccc(C(F)(F)F)cc12.Cl [GW466413]	33%	0%	0%	18%	0%	0%	5%	0%	0%	0%	–	–	–	–	–	–	–	–	–	–
CCn1c(-c2cccnc2O)nc2cnccc21 [SB-736715]	4%	0%	0%	33%	0%	13%	0%	10%	0%	0%	–	–	–	–	–	–	–	–	–	–
O=C(O)COc1ncnc2cc(-c3ccc4[nH]ncc4c3)sc12	0%	45%	30%	4%	0%	11%	0%	13%	17%	0%	–	–	–	–	–	–	–	–	–	–
CC(=O)Nc1nc2cnc(Nc3cc(NC(=O)c4cccc(CCC#N)c4)ccc3C)nc2s1	2%	12%	39%	5%	0%	0%	29%	0%	4%	0%	–	–	–	–	–	–	–	–	–	–
Cn1cncc1-c1ccc2ncnc(Nc3ccc(OCc4ccccc4)cc3)c2c1 [GW320571]	0%	3%	0%	29%	0%	0%	19%	0%	0%	15%	–	–	–	–	–	–	–	–	–	–
COc1ccc2nc(-c3cccc(C)n3)nc(Nc3ccncc3)c2c1 [GSK204919]	0%	0%	0%	7%	0%	4%	24%	0%	0%	10%	–	–	–	–	–	–	–	–	–	–
